For 11 molecules, 5-HT1 results are on record in PMC8159961, “Exploring protein hotspots by optimized fragment pharmacophores” (Nature Communications, 2021).

Values without a mark were called inactive. No rule for the calls is given here.

The target in the assay is 5-HT1A receptor (human, UniProt P08908). Kind of assay: primary screen, binary call; higher = more effect of the substance. Further details: hit call from the mean of at least two separate experiments. Conditions: 10 µM. The protocol: GPCR radioligand binding assays were performed in HEK293 cells with stable expression of human 5-HT1A, 5-HT6, and 5-HT7b receptors (prepared with the use of Lipofectamine 2000). Non-specific binding was defined with 10 µM of 5-HT in 5-HT1AR and 5-HT7R binding experiments, whereas 10 µM of mianserin was used in 5-HT6R assays, respectively. Each compound was tested at 10 µM concentration. Results were expressed as means of at least two separate experiments.
Sequence of 5-HT1A receptor (P08908 whole entry, looked up): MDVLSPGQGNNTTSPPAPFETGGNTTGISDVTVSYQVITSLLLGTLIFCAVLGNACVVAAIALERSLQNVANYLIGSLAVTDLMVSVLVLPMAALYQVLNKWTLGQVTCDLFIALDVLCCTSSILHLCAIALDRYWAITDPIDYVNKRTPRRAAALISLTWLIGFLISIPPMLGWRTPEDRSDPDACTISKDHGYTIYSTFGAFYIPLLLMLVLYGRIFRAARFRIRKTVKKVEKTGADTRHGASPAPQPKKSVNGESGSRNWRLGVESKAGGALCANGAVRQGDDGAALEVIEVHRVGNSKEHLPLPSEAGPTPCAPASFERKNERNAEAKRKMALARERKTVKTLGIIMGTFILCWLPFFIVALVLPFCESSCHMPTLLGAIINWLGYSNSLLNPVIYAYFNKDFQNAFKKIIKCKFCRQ
As for `Cn1c(CO)nc2ccccc21`, the 5-HT1 was 0.
The value for `COc1ccccc1N1CCNCC1` was 1 (active); that for `O=C1NC(=O)/C(=C\c2cccs2)N1` was 0; that for `CS(=O)(=O)c1ccc(OC(F)(F)F)cc1` was 0.
In the case of `Cn1nc(C(F)(F)F)cc1O` it was 0; in that of `CS(=O)(=O)c1ccc(N2CCNCC2)cc1`, 0; in that of `N#Cc1ccc2ncsc2c1`, 0.
The value for `O=c1[nH]ncc2c1oc1ccccc12` was 0; that for `CC(=O)c1ccc2c(c1)CCCN2` was 0; that for `N#Cc1ccc(C(=O)N2CCOCC2)cc1` was 0.
Consider `Oc1ccc(-n2cncn2)cc1`, for which the 5-HT1 was 0.
